Shown are actives, neighbours in structure and some others; about 1.8% of the full set was active somewhere.
PrPC TRFRET: inhibitors of human cell surface prion protein PrPC, primary screen, cell-based, TR-FRET | Major prion protein (Homo sapiens), P04156 | TR-FRET read-out | inhibition, % at 13.8 µM | actives 0.43% (n = 370,000) | AID 720596, 2013; in the data active means inhibition above about 24%; further: 0% = median of the test wells and 100% = reference compound wells
BH1578 lux ind: inducers of Vibrio cholerae quorum light production without autoinducers, primary screen, BH1578 luxS cqsA deficient, single point; V. cholerae BH1578 lux reporter, luminescence, 6 h; activation, % at 18.7 µM; actives 0.16% (n = 350,000); AID 588436, 2011; in the data active means activation mostly above about 9.7%, no sharp cut-off
DUSP3 inh: VHR1 phosphatase inhibitors, primary screen, biochemical, absorbance, uHTS. Dual specificity protein phosphatase 3 (Homo sapiens), P51452. recombinant VHR phosphatase, pNPP absorbance. inhibition, % at 13.3 µM. actives 0.52% (n = 290,000). AID 1654, 2009; in the data active means inhibition above about 50%
Target sequence (P51452 whole entry, looked up): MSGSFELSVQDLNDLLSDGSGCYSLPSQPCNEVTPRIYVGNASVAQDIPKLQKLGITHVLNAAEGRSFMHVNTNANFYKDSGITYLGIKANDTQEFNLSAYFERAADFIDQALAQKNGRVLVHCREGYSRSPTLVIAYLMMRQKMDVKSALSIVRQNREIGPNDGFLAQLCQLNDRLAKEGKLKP
CCHF vOTU inh: CCHFV vOTU protease inhibitors, primary screen, biochemical, Pep-AMC substrate, fluorescence | AID 651958, 2012 | actives 0.55% (n = 370,000) | inhibition, % at 11.5 µM | Crimean-Congo hemorrhagic fever virus L polyprotein viral ovarian tumor (vOTU) protease …; in the data active means inhibition above about 30%; further: 0% = vehicle wells with enzyme and 100% = no enzyme wells
MazF activator: activators of E. coli MazEF toxin-antitoxin RNase, primary screen, biochemical, fluorescence, uHTS; FAM/BHQ RNA-DNA oligo cleavage fluorescence, 5 h; activation, % at 20 µM; actives 0.32% (n = 350,000); AID 504720, 2011; in the data active means activation above about 50%
Target sequence (P0AE70 whole entry, looked up): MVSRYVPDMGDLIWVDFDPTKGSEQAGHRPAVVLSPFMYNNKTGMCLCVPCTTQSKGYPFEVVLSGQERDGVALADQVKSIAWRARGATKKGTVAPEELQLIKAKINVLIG
Yp Topo-I inh: Yersinia pestis topoisomerase I inhibitors, primary screen, biochemical, cleavage product accumulation, plate reader, single point | Y. pestis Topo-I cleavage product accumulation | activity, % at 10 µM | actives 0.064% (n = 360,000) | AID 504884, 2011; in the data active means activity above about 50%, passing the limit was not always enough
* marks the source's active call; other numbers are inactive results; i = inactive; . = not tested or not shown; + = active, no number; ! = not confirmed by another sample.

SMILES	PrPC TRFRET	BH1578 lux ind	DUSP3 inh	CCHF vOTU inh	MazF activator	Yp Topo-I inh
Cc1cccc(NC(=O)c2ccc(OCc3c(C)noc3C)cc2)c1	10	i	.	-16	5	3
O=C(N=c1ccn(-c2nc3ccccc3nc2NS(=O)(=O)c2ccc(Cl)cc2)cc1)c1cccs1	8	-1	4	-3	92*	-1
O=C1C(NC(=O)C(F)(F)Br)CCCCN1Cc1cccc(C(F)(F)F)c1 (centres undefined)	-2	.	.	2	.	.
CCC[C@H]1[C@@H](NC(=O)c2ccc(Cl)c(C(F)(F)F)c2)CC[C@@]23CCCN2C(=O)CCC[C@@H]13	-3	.	.	.	.	.
O=C(O)C(Cc1c[nH]c2ccccc12)N1C(=O)c2ccccc2C1=O (centres undefined)	6	i	52*!	-7	-3	7
COc1ccc(CN2CC(=O)N3[C@H]4c5ccccc5OC[C@@H]4[C@H](c4ccccc4)[C@]3(C)C2=O)cc1	0	i	.	12	52*	-1
CN(c1ccc(F)cc1)S(=O)(=O)c1ccc(Cl)c(C(=O)OCC(=O)NCc2ccco2)c1	3	0	20	4	-2	1
CC(C)NC(=O)[C@]1(C#N)CC(=O)N(C)[C@@H]1c1ccccc1	8	.	.	-1	.	.
Cc1cccc(N2CCN(CC(=O)Nc3ccc(S(=O)(=O)N4CCOCC4)cc3)CC2)c1C	14	-2	9	1	2	-5
Cc1ccc(C(=O)NNC(=O)CSc2nnc3c(n2)[nH]c2ccc(F)cc23)cc1	-9	.	57*	-8	-1	2
CSc1cccc(CN2CCC(CCC(=O)NC3CC3)CC2)c1	-8	-1	51*	-8	-23	-5
O=c1oc2ccccc2c(N2CCCCC2)c1CN1CCCCC1	0	25*	13	3	-2	-3
COc1ccc(C(=O)COC(=O)c2c(-c3ccccc3)noc2C)c(OC)c1	-3	-1	.	2	67*	-4
CCOC(=O)c1ccc(NC(=O)c2nc(S(=O)(=O)Cc3ccccc3)ncc2Cl)cc1	1	i	-2	5	10	9
COc1cnc(-c2ccccn2)nc1Sc1ccc(F)cc1	7	-1	24	16	-1	7
Cc1oc(-c2ccccc2)cc1C(=O)Nc1ccccc1	2	17*	13	-3	1	-5
CC(C)c1onc(C(=O)N2CCN(Cc3ccccc3)CC2)c1[N+](=O)[O-]	2	0	19	13	13	-5
CCOc1ccc(C2NC(=O)Cc3cc(OC)c(OC)cc32)cc1 (centres undefined)	2	-1	-2	-9	5	0
O=C(Nc1ccccc1Oc1cccnc1)C1CCCN(Cc2ccccc2O)C1 (centres undefined)	-8	0	6	9	2	-4
O=C(O)CCSc1nc2ccccc2c(=O)[nH]1	-1	i	4	-2	7	-6
CC1=CC(=O)C(C(C)=Nc2ccccc2[N+](=O)[O-])C(=O)O1 (centres undefined)	-6	i	.	16	13	-9
O=[N+]([O-])c1ccc(/C=N/Nc2ccccn2)cc1	-18	-3	58*	-3	20	0
COc1ccc(CN(C)c2ncnc(N)n2)cc1	1	17*	43	2	2	-2
O=C1NC[C@H](CCCCN2C[C@H](Cc3ccc(O)cc3)N(CC3CCCCC3)C(=O)C2=O)N(Cc2ccccc2)C1=O	3	.	.	3	.	.
Cc1[nH]nc2c1C(c1ccc(F)cc1)N(c1ccccc1)C2=O (centres undefined)	5	.	.	-1	.	.
SMILES	PrPC TRFRET	BH1578 lux ind	DUSP3 inh	CCHF vOTU inh	MazF activator	Yp Topo-I inh
Nc1ncnc2nn(C3OC(CO)C(O)C3O)nc12 (centres undefined)	8	1	.	11	6	-4
CCNC(=O)OCCC12CC3CC(CC(C3)C1)C2	6	-1	23	9	-8	13
Cc1ccc(CNC(=O)c2ccc(CNS(=O)(=O)c3ccc4c(c3)C(C)(C)C(=O)N4C)cc2)o1	-8	0	-2	-2	102*	12
O=C(NC1CCCCN(Cc2ccc(Cl)cc2)C1=O)c1ccc(COc2ccccc2)cc1 (centres undefined)	16	.	.	4	.	.
Cc1ccc(-c2c(C(=O)N/N=C/c3ccc4c(c3)OCO4)nnn2-c2nonc2N)cc1	2	-5	20	-66	-27	58*
Cc1cccc(C)c1OCc1cc(C(=O)N2CCN(Cc3nccn3C)CC2)no1	-1	-1	58*	-1	3	5
CC(C)(C)OC(=O)NCCCCCc1nnc(SCc2ccccc2)o1	5	i	-21	3	2	57*
CCOc1ccc(NC(=O)C(=O)NCc2ccncc2)cc1	8	0	43	-7	-15	-3
CCCCCCCCCCn1c2c(c(=N)c3c1CCC3)CCC2	48*	i	26	14	-24	21
COc1cc(CN2CCCCCC2)cc(OC)c1O	-4	0	48	-13	4	1
O=C(CSc1ncnc2ccccc12)NCc1ccc2c(c1)OCO2	.	-1	9	-8	-13	-9
COc1ccc(CNC(=O)C(C#N)c2nc3ccccc3nc2N2CCCC2)cc1 (centres undefined)	0	0	19	-3	+	22
Cc1nc(SCCOc2ccc(F)cc2)c2ccccc2n1	-2	i	15	-8	-6	-3
Cc1cc(N2CCN(C(=O)c3[nH]c(C(F)(F)F)nc3-c3ccccc3)CC2)c2ccccc2n1	9	.	.	19	.	.
Nc1ccc(CNC(=O)c2cc3cc(Cl)ccc3nc2N)cc1	11	.	.	-1	.	.
COc1cccc(Nc2c(Nc3cccc(OC)c3)c(=O)c2=O)c1	8	-1	59*	6	-7	4
CN(C)CC(=O)N[C@H]1C[C@@H]2O[C@@H](CO)CC[C@@H]2O[C@@H]1CCc1ccc(-c2ccc(F)cc2)cc1	-6	.	.	-7	.	.
CC(C)CN(C(=O)COC(=O)c1c2c(nc3ccccc13)CCC2)c1c(N)n(Cc2ccccc2)c(=O)[nH]c1=O	-4	i	16	-1	0	60*
Cc1ccc2c(CN3CCC(C)CC3)cc(=O)oc2c1C	11	3	53*	1	0	3
CCOC(=O)/C(=N\Nc1ccccc1)N1CC1	6	0	-2	6	8	5

High-throughput results as filed in PubChem BioAssay.
